Bioassay records as filed in PubChem BioAssay.
Shown is part of a subset that was picked to be rich in hits.
GC-B act: GC-B (human) receptor activation; 0.11% of 370,000 active; P20594; HEK293-GC-B cells, CNP EC30, cGMP TR-FRET; 0% at EC30 CNP, 100% saturating CNP; activation, % at 10 µM;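 active means activation at 10 µM reaching about 35% in either raw or pattern-adjusted values, limit read from the data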
GC-A act: GC-A (human) enzyme activation. 0.14% of 370,000 active. activation, % at 10 µM. HEK293 GC-A cells, cGMP TR-FRET, EC30 ANP; 0% at EC30 ANP, 100% saturating ANP; in the data active means activation above about 40%
HDAC3 inh: human HDAC3 inhibition; recombinant HDAC3, fluorogenic peptide/trypsin coupled, fluorescence; inhibition, % at 8.3 µM; 0.15% of 320,000 active; in the data active means inhibition above about 26%, passing the limit was not always enough
Target sequence (O15379 whole entry, looked up): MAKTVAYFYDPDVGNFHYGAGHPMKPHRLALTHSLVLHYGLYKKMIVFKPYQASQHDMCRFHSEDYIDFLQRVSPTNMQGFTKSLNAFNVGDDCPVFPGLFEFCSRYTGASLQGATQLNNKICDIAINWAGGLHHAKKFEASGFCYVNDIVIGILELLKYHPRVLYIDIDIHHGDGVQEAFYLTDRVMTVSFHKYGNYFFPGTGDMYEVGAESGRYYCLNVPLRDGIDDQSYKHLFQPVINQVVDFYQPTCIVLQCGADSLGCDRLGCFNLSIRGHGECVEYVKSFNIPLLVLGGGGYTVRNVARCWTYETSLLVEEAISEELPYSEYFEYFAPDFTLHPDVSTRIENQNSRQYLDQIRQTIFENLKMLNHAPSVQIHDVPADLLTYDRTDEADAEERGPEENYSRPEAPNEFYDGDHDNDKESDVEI
ALR H2O2 inh: blocks human ALR sulfhydryl oxidase activity; 3.8% of 290,000 active; purified ALR, DTT oxidation, H2O2 HRP-luminol luminescence; inhibition, % (no concentration beside the values);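 active means mean replicate inhibition above about 79%, with every replicate also reaching it, limit read from the data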
Numbers stand for hits.

What do the screens show for `CCc1cc2c3c(c1)C(C)CC(C)(C)N3C(=O)/C2=C1\SC(=O)NC1=O` (stereo not given)?
GC-B act: inactive; GC-A act: inactive; HDAC3 inh: inactive; ALR H2O2 inh: 97

Results for CC(C)c1ccc(NC(=O)CSc2nc(=O)n(CCN3CCOCC3)c3c2CCC3)cc1 ?
GC-B act: inactive; GC-A act: inactive; HDAC3 inh: inactive; ALR H2O2 inh: 99.0

What do the screens show for `N#Cc1ccccc1Cn1c(=O)n(Cc2ccc(C(=O)NCc3ccco3)cc2)c(=O)c2sccc21`?
HDAC3 inh: inactive; ALR H2O2 inh: 94.1

What do the screens show for `CCN(CC)c1cccc(OCC(=O)N(C)CCC#N)c1`?
GC-B act: inactive; GC-A act: inactive; HDAC3 inh: inactive; ALR H2O2 inh: 97.7

Results for C=CCNC(=O)c1nc2ccccc2s1 ?
GC-B act: inactive; GC-A act: inactive; HDAC3 inh: inactive

Results for O=C1N=C(c2ccccc2)C(c2ccccc2)N1 (stereo not given) ?
GC-B act: inactive; GC-A act: inactive; HDAC3 inh: inactive; ALR H2O2 inh: 99

Results for CCOC(=O)CCSc1nc(-c2ccc3c(c2)OCO3)cc(C(F)(F)F)c1C#N ?
GC-B act: inactive; GC-A act: 42.0; HDAC3 inh: inactive; ALR H2O2 inh: inactive

How did CC(C)(C)C(=O)OC12CCCN(C1)/C(=C/c1cccc(Cl)c1)C2 (stereo not given) do in these assays?
GC-B act: inactive; GC-A act: inactive

What do the screens show for `Cc1cc(NC(=O)Nc2cccc(Cl)c2)no1`?
GC-B act: inactive; GC-A act: inactive

What do the screens show for `COc1ccc(CCNCC(O)Cn2c3ccccc3c3ccccc32)cc1OC` (stereo not given)?
GC-B act: inactive; GC-A act: inactive; HDAC3 inh: inactive; ALR H2O2 inh: inactive

What do the screens show for `Cc1cc(N)n2ncc(-c3cccc(Br)c3)c2n1`?
GC-B act: inactive; GC-A act: inactive; HDAC3 inh: inactive; ALR H2O2 inh: inactive

Results for O=C(c1ccccc1F)N1CCN(S(=O)(=O)c2ccc(S(=O)(=O)N3CCCCC3)cc2)CC1 ?
GC-B act: inactive; GC-A act: inactive; HDAC3 inh: inactive; ALR H2O2 inh: inactive

What do the screens show for `CCn1c2ccc(C)cc2c2nnc(NN)nc21`?
GC-B act: inactive; GC-A act: inactive; HDAC3 inh: inactive; ALR H2O2 inh: 99

What do the screens show for `Cc1ccc(CSCc2ccc(C(=O)NCCCN3CCOCC3)o2)cc1`?
GC-B act: inactive; GC-A act: inactive; HDAC3 inh: inactive; ALR H2O2 inh: inactive

Results for Cc1ccc(CCNC(=O)CS(=O)Cc2nc(-c3ccccc3F)oc2C)cc1 (stereo not given) ?
GC-B act: inactive; GC-A act: inactive; HDAC3 inh: inactive; ALR H2O2 inh: 99

What do the screens show for `COc1ccc(-c2nc(CSCC(=O)NC3CCCc4ccccc43)c(C)o2)cc1` (stereo not given)?
GC-B act: inactive; GC-A act: inactive; HDAC3 inh: inactive; ALR H2O2 inh: inconclusive

What do the screens show for `CC(=O)N1CCN(C(=S)c2ccc(-c3ccc(Cl)cc3)o2)CC1`?
GC-B act: 48; GC-A act: 43; HDAC3 inh: inactive; ALR H2O2 inh: inactive

Results for NC(=S)Nc1ccc(Oc2ccc(NC(N)=S)cc2)cc1 ?
GC-B act: inactive; GC-A act: inactive; HDAC3 inh: inactive; ALR H2O2 inh: 99

How did Cc1cccc(O)c1C do in these assays?
GC-B act: inactive; GC-A act: inactive

How did CCN(CC)C(=O)c1csc(Nc2ccc(C)cc2)n1 do in these assays?
GC-B act: inactive; GC-A act: inactive; HDAC3 inh: inactive; ALR H2O2 inh: 87

What do the screens show for `Cc1cc(C)cc(NC(=O)CCn2cnc3cc(C)c(C)cc32)c1`?
GC-B act: inactive; GC-A act: inactive; HDAC3 inh: inactive; ALR H2O2 inh: inactive

Results for O=C(CCc1cccc(Cl)c1)N1CCCC(Nc2ccccc2)C1 (stereo not given) ?
GC-B act: inactive; GC-A act: inactive; HDAC3 inh: inactive; ALR H2O2 inh: inactive

Results for COc1cc(C(=O)NCC(c2cccnc2)N2CCN(c3ccc(F)cc3)CC2)cc(OC)c1OC (stereo not given) ?
GC-B act: inactive; GC-A act: inactive; HDAC3 inh: inconclusive; ALR H2O2 inh: inactive

Results for Cc1ccc(NC(=O)NNC(=O)c2ccc3c(c2)NC(=O)C(C)(C)O3)cc1 ?
GC-B act: inactive; GC-A act: inactive; HDAC3 inh: inactive

How did CN(Cc1ccccc1)c1nnc(N)s1 do in these assays?
GC-B act: inactive; GC-A act: inactive; HDAC3 inh: inactive; ALR H2O2 inh: inconclusive

How did O=C(NCCS(=O)(=O)N1CCN(c2ccccc2F)CC1)c1ccc(F)c(F)c1 do in these assays?
GC-B act: 64; GC-A act: inactive; HDAC3 inh: inactive; ALR H2O2 inh: inactive

Results for Cc1ccc(NC(=O)/C=C\C(=O)NCC(=O)O)cc1 ?
GC-B act: inactive; GC-A act: inactive; HDAC3 inh: inactive; ALR H2O2 inh: inactive
